This passage reports inhibition results from ChEMBL document CHEMBL1961873, “Compounds: GSK PKIS; Assays: Nanosyn kinase panel” (2012).

Assay [1] has as its target T1, Ephrin type-B receptor 2 (Homo sapiens) (UniProt P29323).
T1 sequence (whole entry): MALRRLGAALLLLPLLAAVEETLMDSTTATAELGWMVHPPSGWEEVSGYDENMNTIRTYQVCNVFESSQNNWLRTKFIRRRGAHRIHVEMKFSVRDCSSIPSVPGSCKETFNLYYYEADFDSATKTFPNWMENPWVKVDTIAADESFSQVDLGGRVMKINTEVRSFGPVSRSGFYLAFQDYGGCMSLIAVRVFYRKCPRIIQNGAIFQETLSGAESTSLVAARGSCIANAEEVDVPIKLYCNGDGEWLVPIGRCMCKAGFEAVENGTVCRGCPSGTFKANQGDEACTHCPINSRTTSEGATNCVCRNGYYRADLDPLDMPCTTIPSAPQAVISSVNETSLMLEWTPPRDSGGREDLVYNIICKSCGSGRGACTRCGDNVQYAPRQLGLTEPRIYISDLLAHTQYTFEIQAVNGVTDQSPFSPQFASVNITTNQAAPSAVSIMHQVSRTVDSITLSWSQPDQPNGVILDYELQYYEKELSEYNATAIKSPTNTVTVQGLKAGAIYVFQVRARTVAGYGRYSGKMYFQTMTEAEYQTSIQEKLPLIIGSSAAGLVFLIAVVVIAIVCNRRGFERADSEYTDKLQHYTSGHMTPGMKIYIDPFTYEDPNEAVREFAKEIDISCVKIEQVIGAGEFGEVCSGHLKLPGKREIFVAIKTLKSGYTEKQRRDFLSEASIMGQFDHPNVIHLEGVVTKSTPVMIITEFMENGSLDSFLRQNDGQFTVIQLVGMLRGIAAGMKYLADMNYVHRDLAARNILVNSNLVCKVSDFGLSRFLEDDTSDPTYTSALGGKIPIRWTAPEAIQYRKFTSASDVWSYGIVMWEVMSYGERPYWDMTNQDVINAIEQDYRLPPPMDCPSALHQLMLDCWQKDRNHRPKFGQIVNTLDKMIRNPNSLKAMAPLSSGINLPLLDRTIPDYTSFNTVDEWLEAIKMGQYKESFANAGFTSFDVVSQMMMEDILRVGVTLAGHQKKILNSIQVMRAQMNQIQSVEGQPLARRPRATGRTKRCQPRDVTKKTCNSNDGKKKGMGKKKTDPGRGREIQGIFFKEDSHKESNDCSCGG
The following applies: at 1 µM.

Assay [2] has as its target T2, Ephrin type-B receptor 3 (Homo sapiens) (UniProt P54753).
T2 sequence (whole entry): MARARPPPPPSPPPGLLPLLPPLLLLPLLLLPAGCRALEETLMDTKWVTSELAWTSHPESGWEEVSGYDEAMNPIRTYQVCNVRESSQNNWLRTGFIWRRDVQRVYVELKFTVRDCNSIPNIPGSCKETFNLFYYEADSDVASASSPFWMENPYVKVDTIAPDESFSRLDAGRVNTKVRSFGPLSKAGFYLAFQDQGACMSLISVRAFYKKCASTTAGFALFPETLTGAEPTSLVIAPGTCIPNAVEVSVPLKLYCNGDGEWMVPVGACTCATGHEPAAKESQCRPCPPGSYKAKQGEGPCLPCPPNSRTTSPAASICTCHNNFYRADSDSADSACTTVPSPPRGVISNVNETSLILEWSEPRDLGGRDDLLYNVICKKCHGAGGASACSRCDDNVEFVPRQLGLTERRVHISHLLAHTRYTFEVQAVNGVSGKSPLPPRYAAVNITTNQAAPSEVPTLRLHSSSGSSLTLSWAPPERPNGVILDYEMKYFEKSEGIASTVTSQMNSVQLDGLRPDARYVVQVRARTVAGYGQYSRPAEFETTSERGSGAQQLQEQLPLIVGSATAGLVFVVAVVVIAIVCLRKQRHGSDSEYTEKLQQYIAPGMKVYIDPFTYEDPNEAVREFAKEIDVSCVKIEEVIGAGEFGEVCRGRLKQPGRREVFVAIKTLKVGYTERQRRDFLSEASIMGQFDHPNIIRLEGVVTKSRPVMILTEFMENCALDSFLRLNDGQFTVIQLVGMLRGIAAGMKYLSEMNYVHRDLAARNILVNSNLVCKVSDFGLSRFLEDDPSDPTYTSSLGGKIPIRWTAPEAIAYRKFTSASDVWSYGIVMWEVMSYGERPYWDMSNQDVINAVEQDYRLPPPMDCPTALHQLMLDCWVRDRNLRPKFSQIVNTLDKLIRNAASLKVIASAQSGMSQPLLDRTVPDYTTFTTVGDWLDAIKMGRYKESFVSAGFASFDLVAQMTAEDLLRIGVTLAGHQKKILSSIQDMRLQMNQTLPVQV
The following applies: at 0.1 µM.

Assay [3] deals with T2, Ephrin type-B receptor 3 (Homo sapiens). The following applies: at 1 µM.
Assay [4] deals with T3, Ephrin type-B receptor 4 (Homo sapiens) (UniProt P54760).
T3 sequence (whole entry): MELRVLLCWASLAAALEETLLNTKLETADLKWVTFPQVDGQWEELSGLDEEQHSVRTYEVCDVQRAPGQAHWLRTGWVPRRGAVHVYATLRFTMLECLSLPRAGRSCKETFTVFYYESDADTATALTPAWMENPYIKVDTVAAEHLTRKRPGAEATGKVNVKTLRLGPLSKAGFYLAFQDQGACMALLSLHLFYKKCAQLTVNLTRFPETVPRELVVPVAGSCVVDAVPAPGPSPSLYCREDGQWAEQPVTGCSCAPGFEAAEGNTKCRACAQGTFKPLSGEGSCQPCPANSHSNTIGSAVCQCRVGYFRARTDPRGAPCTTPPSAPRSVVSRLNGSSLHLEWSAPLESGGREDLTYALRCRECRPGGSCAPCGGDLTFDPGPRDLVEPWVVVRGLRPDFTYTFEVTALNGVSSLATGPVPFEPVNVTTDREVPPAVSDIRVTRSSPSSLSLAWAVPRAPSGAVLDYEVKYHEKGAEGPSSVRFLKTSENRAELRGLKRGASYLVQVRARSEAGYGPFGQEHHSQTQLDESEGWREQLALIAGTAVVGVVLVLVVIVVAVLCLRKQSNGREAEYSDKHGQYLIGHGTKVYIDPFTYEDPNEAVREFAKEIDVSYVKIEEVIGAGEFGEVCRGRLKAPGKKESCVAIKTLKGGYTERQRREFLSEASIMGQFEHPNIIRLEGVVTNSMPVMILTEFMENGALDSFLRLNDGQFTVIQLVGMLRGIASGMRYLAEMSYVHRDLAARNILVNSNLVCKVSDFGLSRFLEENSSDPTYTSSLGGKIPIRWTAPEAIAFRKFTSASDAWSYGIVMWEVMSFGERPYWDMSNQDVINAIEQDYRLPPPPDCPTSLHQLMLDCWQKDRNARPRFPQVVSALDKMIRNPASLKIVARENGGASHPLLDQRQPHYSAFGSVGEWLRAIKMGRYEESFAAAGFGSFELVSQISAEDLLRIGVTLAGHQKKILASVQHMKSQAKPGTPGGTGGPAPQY
The following applies: at 0.1 µM.

Assay [5] deals with T3, Ephrin type-B receptor 4 (Homo sapiens). The following applies: at 1 µM.
The target in assay [6] is Receptor tyrosine-protein kinase erbB-2 (Homo sapiens) (UniProt P04626). To be noted: at 0.1 µM.
Assay [7] shares this target. To be noted: at 1 µM.
Assay [8] addresses Receptor tyrosine-protein kinase erbB-4 (Homo sapiens) (UniProt Q15303). To be noted: at 0.1 µM.
Assay [9] shares this target. To be noted: at 1 µM.
In assay [10] the target is Tyrosine-protein kinase Fer (Homo sapiens) (UniProt P16591). To be noted: at 0.1 µM.
The target is the same in assay [11]. The following applies: at 1 µM.
Assay [12] has as its target Tyrosine-protein kinase Fes/Fps (Homo sapiens) (UniProt P07332). The following applies: at 0.1 µM.
Assay [13] shares this target. The following applies: at 1 µM.
Assay [14] addresses Fibroblast growth factor receptor 1 (Homo sapiens) (UniProt P11362). To be noted: at 0.1 µM.
Assay [15] has the same target. The following applies: at 1 µM.
Assay [16] deals with Fibroblast growth factor receptor 2 (Homo sapiens) (UniProt P21802). To be noted: at 0.1 µM.
Assay [17] shares this target. The following applies: at 1 µM.
The target of assay [18] is Fibroblast growth factor receptor 3 (Homo sapiens) (UniProt P22607). To be noted: at 0.1 µM.
The target is the same in assay [19]. To be noted: at 1 µM.
The target of assay [20] is Fibroblast growth factor receptor 4 (Homo sapiens) (UniProt P22455). The following applies: at 0.1 µM.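 Also: values are mean percent inhibition of FGFR4.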

As usually defined, the inhibition is the change of the read-out against control, counted positive when it falls.

Sequence of Receptor tyrosine-protein kinase erbB-4 (Homo sapiens) (Q15303 whole entry): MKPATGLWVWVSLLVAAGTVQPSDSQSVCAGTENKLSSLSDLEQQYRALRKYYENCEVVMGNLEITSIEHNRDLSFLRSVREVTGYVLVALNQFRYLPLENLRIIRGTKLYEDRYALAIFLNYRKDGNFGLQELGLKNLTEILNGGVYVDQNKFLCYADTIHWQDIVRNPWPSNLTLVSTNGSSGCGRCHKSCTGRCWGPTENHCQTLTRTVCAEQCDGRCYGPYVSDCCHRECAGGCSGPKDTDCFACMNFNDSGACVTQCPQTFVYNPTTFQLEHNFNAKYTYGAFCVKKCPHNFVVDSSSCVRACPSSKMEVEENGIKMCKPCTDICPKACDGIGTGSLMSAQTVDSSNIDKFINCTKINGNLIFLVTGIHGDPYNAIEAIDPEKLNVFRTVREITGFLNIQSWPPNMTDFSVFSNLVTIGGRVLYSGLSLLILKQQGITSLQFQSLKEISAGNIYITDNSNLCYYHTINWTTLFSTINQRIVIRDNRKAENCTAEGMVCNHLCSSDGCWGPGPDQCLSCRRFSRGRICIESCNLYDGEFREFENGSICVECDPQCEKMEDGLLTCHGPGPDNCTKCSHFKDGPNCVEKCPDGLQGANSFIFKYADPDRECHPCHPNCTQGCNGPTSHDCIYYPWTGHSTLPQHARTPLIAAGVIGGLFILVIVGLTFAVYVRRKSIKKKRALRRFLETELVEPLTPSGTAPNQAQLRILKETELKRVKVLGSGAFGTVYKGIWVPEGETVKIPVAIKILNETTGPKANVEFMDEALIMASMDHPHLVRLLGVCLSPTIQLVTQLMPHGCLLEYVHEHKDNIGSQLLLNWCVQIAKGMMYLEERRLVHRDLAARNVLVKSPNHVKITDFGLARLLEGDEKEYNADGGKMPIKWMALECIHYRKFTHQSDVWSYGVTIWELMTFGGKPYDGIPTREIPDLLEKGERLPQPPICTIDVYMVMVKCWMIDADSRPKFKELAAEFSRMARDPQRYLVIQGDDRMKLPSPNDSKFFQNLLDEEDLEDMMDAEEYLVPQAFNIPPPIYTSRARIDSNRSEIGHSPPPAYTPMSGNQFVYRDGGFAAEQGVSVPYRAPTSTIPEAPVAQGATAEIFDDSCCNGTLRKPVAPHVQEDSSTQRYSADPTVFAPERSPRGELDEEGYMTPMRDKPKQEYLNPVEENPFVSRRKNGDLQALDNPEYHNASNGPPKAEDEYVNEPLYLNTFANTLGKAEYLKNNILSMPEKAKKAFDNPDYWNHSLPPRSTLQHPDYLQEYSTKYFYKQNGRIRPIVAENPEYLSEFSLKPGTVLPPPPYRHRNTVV
Sequence of Fibroblast growth factor receptor 1 (Homo sapiens) (P11362 22-822 limits assumed): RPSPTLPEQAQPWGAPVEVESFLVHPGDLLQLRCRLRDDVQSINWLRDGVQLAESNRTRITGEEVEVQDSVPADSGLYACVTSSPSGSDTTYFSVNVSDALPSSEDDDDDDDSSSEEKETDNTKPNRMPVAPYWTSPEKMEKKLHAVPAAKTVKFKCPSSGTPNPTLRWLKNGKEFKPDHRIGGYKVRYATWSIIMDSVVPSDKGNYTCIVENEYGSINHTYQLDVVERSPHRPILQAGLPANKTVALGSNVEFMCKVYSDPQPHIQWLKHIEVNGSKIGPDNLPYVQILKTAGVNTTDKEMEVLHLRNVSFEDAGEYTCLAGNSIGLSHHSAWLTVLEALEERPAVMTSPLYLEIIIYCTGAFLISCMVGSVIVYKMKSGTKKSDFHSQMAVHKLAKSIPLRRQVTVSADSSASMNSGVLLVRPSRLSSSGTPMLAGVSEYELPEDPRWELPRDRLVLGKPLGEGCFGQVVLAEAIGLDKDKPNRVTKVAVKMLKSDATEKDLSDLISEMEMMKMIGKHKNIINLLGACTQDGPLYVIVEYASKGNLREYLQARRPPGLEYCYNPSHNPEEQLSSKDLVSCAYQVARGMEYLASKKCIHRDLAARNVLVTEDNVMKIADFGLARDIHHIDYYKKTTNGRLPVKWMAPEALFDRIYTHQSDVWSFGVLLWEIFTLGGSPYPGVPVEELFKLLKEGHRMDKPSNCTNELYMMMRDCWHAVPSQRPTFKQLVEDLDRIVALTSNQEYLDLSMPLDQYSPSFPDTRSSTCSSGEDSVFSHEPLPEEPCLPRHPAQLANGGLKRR
Sequence of Tyrosine-protein kinase Fes/Fps (Homo sapiens) (P07332 whole entry): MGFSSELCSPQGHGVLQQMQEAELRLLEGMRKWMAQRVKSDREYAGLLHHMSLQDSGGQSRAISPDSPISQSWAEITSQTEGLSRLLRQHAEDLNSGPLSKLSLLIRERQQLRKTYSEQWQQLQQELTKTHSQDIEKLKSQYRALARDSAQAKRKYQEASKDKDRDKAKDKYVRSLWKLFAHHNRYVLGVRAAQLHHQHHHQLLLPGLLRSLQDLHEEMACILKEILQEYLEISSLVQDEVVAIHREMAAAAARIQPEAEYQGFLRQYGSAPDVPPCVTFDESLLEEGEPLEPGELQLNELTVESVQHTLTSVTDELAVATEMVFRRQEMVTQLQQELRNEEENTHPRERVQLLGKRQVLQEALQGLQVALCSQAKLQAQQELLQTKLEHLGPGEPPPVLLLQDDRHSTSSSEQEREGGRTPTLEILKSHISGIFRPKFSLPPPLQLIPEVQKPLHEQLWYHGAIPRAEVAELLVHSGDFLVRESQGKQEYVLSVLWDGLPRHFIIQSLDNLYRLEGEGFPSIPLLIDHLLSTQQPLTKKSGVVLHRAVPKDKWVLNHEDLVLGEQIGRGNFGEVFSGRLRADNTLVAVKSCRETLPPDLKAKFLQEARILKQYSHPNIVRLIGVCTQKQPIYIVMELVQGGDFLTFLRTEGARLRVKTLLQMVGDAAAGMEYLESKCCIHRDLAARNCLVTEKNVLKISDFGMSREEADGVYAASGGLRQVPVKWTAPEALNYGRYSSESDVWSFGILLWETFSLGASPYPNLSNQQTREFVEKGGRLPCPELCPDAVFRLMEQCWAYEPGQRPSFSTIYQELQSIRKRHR
Sequence of Receptor tyrosine-protein kinase erbB-2 (Homo sapiens) (P04626 whole entry): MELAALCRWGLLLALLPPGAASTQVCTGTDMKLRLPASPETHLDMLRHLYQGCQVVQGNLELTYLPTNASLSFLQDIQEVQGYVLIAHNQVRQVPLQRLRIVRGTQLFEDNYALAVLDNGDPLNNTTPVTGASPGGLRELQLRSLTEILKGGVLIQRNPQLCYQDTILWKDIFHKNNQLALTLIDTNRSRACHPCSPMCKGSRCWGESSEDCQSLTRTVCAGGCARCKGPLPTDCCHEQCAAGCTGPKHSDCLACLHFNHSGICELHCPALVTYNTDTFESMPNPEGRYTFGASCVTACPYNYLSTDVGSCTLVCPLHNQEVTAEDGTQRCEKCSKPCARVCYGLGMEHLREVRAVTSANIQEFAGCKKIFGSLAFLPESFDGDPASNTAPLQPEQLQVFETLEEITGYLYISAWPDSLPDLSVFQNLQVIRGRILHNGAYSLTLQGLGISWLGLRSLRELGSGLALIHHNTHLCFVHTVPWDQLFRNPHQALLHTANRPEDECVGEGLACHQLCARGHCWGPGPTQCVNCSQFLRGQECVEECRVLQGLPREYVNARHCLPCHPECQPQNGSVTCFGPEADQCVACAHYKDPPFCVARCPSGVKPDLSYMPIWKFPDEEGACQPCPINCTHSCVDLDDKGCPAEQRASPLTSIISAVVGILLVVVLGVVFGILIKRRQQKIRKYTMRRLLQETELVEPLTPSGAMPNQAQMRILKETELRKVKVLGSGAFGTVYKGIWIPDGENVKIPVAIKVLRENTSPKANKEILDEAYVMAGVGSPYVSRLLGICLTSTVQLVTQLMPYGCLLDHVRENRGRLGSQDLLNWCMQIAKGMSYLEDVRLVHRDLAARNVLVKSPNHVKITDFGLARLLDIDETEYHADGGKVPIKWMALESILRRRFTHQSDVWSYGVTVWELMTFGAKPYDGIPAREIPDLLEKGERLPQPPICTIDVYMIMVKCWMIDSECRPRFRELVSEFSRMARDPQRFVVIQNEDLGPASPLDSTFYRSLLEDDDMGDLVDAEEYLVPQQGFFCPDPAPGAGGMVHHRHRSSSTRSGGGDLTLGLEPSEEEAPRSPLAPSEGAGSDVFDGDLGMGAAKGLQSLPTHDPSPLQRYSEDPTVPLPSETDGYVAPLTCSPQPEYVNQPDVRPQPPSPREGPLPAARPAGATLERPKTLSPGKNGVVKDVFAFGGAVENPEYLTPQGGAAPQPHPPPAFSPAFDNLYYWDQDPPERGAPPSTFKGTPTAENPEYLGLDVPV
Sequence of Tyrosine-protein kinase Fer (Homo sapiens) (P16591 whole entry, looked up): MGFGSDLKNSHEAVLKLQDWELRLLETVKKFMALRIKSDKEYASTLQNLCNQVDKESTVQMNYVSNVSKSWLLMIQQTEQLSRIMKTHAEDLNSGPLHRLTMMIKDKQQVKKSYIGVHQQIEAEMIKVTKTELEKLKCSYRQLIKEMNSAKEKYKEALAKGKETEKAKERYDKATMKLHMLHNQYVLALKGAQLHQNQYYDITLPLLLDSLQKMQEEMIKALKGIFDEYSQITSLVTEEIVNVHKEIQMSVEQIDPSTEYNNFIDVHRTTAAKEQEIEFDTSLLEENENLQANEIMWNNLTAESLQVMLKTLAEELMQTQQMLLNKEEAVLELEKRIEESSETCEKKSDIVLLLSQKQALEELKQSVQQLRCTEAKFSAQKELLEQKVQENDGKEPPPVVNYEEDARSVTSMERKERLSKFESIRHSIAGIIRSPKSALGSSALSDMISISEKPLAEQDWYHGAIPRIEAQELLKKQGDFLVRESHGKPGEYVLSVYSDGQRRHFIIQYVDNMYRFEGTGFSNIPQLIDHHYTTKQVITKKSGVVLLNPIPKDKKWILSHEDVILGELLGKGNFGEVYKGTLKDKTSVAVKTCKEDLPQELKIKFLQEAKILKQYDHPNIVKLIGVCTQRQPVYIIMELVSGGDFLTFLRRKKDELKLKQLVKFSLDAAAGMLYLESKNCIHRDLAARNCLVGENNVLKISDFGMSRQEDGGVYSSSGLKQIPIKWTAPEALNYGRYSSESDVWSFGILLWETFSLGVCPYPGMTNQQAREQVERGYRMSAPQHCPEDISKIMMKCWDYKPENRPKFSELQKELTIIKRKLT

Take `COC(=O)Nc1nc2ccc(Oc3ccc(NC(=O)Nc4cc(C(F)(F)F)ccc4F)cc3)cc2s1`: the inhibition in [1] was 83.7%; in [2] it was 16.8%; in [3], 36.6%; in [4], 29.6%; in assay [5], 73%; in assay [6] it was -0.44%. The inhibition was -0.72% in assay [7]; 3.56% in [8]; 3.36% in assay [9]; 3.43% in assay [10]; 6.3% in assay [11]; 0.15% in [12]. Moreover, the inhibition was 0.99% in [13]; 4.86% in assay [14]; 16.9% in [15]; 2.26% in [16]; 29.7% in assay [17]; 5.73% in assay [18]. Moreover, the inhibition in assay [19] stood at 11.5%; in assay [20] it was 0.42%.

Turning to `CN1CCC(n2cnc(-c3ccc(F)cc3)c2-c2ccnc(NCCO)n2)CC1`, the inhibition in [1] stood at 10.7%; in assay [2], 4.67%; in assay [3], 2%; in assay [4] it was 1.85%; in assay [5], 8.07%; in assay [6], 0.93%. Moreover, the inhibition in assay [7] amounted to 6.66%; in [8], 9.26%; in assay [9] it was 12.3%; in [10], 7.03%; in assay [11], 7.14%; in assay [12] it was 2.72%. Also, the inhibition was 3.24% in [13]; 3.14% in [14]; -2.05% in assay [15]; 3.73% in assay [16]; 6.49% in assay [17]; 7.57% in [18]. The figures for the inhibition in assay [19] and in [20] were 5.67% and -1.01%, respectively.

`COc1ccc(Nc2ncc(-c3ccccc3)o2)cc1OC`: the inhibition in assay [1] was -1.55%; in assay [2] it was 2.4%; in assay [3] it was -5.15%; in assay [4], 2.84%; in [5], 6.24%; in [6], 0.01%. In addition, the inhibition in [7] was -2.56%; in assay [8] it was 6.4%; in assay [9] it was 8.57%; in assay [10], 0.47%; in [11], 4.34%; in assay [12], 0.6%. The inhibition was 3.66% in assay [13]; -3.4% in [14]; 5.44% in assay [15]; 1.29% in assay [16]; 19.4% in assay [17]; 2.32% in [18]. In addition, the figures for the inhibition in assay [19] and in assay [20] were 13.2% and 0.41%, respectively.
